This assay can be described thus: Vibrio cholerae motility inhibitors, OD read-out (AID 588778). The following applies: stronger effect = higher value.
The mark [1] stands for this setting: measured here: bacterial viability at 10 ug/mL.

24 compounds from PubChem BioAssay AID588778 (Southern Research Institute, 2011) can be followed below.

As a reminder, the inhibition is the relative decrease from the control value, in per cent.

Molecules are shown by their SMILES. Fewer than 10 of roughly 10,000 compounds were called active. The rule behind the calls is not given here. These entries were drawn from the full list.

For `O=C(Nc1cnccn1)c1cccs1`, the inhibition was 20.3% (inactive) (concentration not given here) and 10.6% under setting [1].

Take `CCOC(=O)N1CCN(C(=O)c2ccc(C#CC3(O)CCCCC3)cc2)CC1`: the inhibition by setting is: (concentration not given here) -17.2% (inactive); under setting [1], -5.67%.

Take `CC(C)N=C(NS(=O)(=O)c1ccccc1)c1ccccc1`: the inhibition is, setting by setting: (concentration not given here) -3.11% (inactive); under setting [1], -1.85%.

Take `Cc1nc(NC(=O)c2c(F)c(F)c(F)c(F)c2F)ccc1I`: the inhibition (concentration not given here) was 13% (inactive) and the inhibition under setting [1] worked out at 0.675%.

Take `COc1ccc2[nH]cc(CCNS(=O)(=O)Cc3ccccc3)c2c1`: the inhibition runs as follows: (concentration not given here) 8.63% (inactive); under setting [1], 0.04%.

For `O=C(NC(=S)NCc1ccccc1)C1CC1`, the inhibition is, setting by setting: (concentration not given here) 12.4% (inactive); under setting [1], 5.74%.

For the compound `CC(NC(=O)c1ccco1)c1ccc(I)cc1` (stereo not drawn), the inhibition by setting is: (concentration not given here) 15.8% (inactive); under setting [1], 23.3%.

For the compound `CSc1cccc(NC(=O)Cn2c(C)c(C=O)c3ccccc32)c1`, the inhibition by setting is: (concentration not given here) 20.7% (inactive); under setting [1], 5.17%.

Turning to `CC(C)(C)OC(=O)NNC(=O)Nc1ccccc1C(F)(F)F`, the inhibition runs as follows: (concentration not given here) 15.3% (inactive); under setting [1], 31.8%.

For the compound `O=C(O)c1ccc(NC(=O)c2ccc(Cl)cc2)c(NC(=O)c2ccc(Cl)cc2)c1`, the inhibition was -7.79% (inactive) (concentration not given here) and -2.21% under setting [1].

Regarding `N#Cc1cc2c(nc1SCC1(O)CCCc3ccccc31)CCCC2` (stereo not drawn), the inhibition by setting is: (concentration not given here) 8.28% (inactive); under setting [1], -3.11%.

With `COc1ccc(-c2csc3ncnc(Oc4cccc5cccnc45)c23)cc1`, the inhibition is, setting by setting: (concentration not given here) -32.6% (inactive); under setting [1], -9.37%.

For `COc1cccc2cc(C(=O)Nc3scc(-c4ccc(F)cc4)c3C(=O)OC(C)C)c(=O)oc12`, the inhibition (concentration not given here) is -22.6% (inactive) and the inhibition under setting [1] is -8.21%.

As for `O=[N+]([O-])c1cccc(CN2CCC(N3CCCC3)CC2)c1`, the inhibition is, setting by setting: (concentration not given here) -18.4% (inactive); under setting [1], -10.2%.

As for `NC(=O)C1(N2CCCCC2)CCN(C(=O)CSc2nc3ccccc3o2)CC1`, the inhibition by setting is: (concentration not given here) 4.33% (inactive); under setting [1], -1.26%.

`CCN(CC#CCCOC(C)=O)c1ccccc1`: the inhibition (concentration not given here) was -9.42% (inactive) and the inhibition under setting [1] is -8.17%.

Turning to `O=C(NC(=S)Nc1ccc(Cl)cc1C(F)(F)F)c1ccccc1I`, the inhibition (concentration not given here) was -7.41% (inactive) and the inhibition under setting [1] was -8.11%.

Turning to `COc1cc(C=O)ccc1OC(=O)c1nsc(Cl)c1Cl`, the inhibition is 2.31% (inactive) (concentration not given here) and 2.66% under setting [1].

For the compound `O=C(NCCSc1ccc(Cl)cc1)Nc1ccccc1`, the inhibition reads like this: (concentration not given here) 52.1% (inactive); under setting [1], 14.4%.

Turning to `Cc1ccc(F)c(NC(=O)CN2C(=O)CSc3ccccc32)c1`, the inhibition by setting is: (concentration not given here) 16.3% (inactive); under setting [1], 13.8%.

Turning to `CCCCCOc1ccc(NC(=O)C(=O)NCCN2CCOCC2)cc1`, the inhibition is, setting by setting: (concentration not given here) -4.07% (inactive); under setting [1], -7.64%.

Regarding `COc1ccc(C(=O)N(Cc2ccc(C)o2)C2CCS(=O)(=O)C2)cc1Cl` (stereo not drawn), the inhibition runs as follows: (concentration not given here) 1.9% (inactive); under setting [1], 1.08%.

For the compound `Cc1nnc(SCC(=O)Nc2ccc(Cl)cn2)s1`, the inhibition is, setting by setting: (concentration not given here) -2.25% (inactive); under setting [1], -0.63%.

With `Cc1ccc(S(=O)(=O)Nc2ccc(C(=O)Nc3nccs3)cc2)cc1`, the inhibition is 4.81% (inactive) (concentration not given here) and -2.49% under setting [1].
